Read-out in experiment [1]: Tissue plasminogen activator (tPA), PLAT (gene 5327)
The experiment in a line: BSK_BE3C_tPA: BioMAP Diversity Plus: BE3C Assay for Tissue plasminogen activator (tPA) Biomarker Activity (AID 2283041).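 Note: tPA level quantified by ELISA one day after compound addition.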 The following applies: primary human bronchial epithelial cells; actives raise or lower the signal. The procedure, abridged:
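ELISA read-out of tPA on human primary bronchial epithelial cells, 24 h post-dosing; bidirectional fit vs DMSO negative control/baseline.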

Read-out in experiment [2]: Interleukin-8 (IL8), CXCL8 (gene 3576)
The experiment in a line: BSK_CASM3C_IL8: BioMAP Diversity Plus: CASM3C Assay for Interleukin-8 (IL8) Biomarker Activity (AID 2283042).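 Note: IL-8 protein level quantified by ELISA.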 The following applies: primary human coronary artery smooth muscle cells; actives raise or lower the signal.

Read-out in experiment [3]: Human Leukocyte Antigen - DR isotype (HLADR), HLA-DRA (gene 3122)
The experiment in a line: BSK_CASM3C_HLADR: BioMAP Diversity Plus: CASM3C Assay for Human Leukocyte Antigen - DR isotype (HLADR) Biomarker Activity (AID 2283043).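 Note: cell-surface HLA-DR protein level quantified by ELISA.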 The following applies: primary human coronary artery smooth muscle cells; actives raise or lower the signal.

Read-out in experiment [4]: Macrophage colony-stimulating factor (MCSF), CSF1 (gene 1435)
The experiment in a line: BSK_CASM3C_MCSF: BioMAP Diversity Plus: CASM3C Assay for Macrophage colony-stimulating factor (MCSF) Biomarker Activity (AID 2283044).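 Note: M-CSF protein amount quantified by ELISA after 24 h exposure.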 The following applies: primary human coronary artery smooth muscle cells; actives raise or lower the signal.

Read-out in experiment [5]: Low-density lipoprotein receptor (LDLR), LDLR (gene 3949)
The experiment in a line: BSK_CASM3C_LDLR: BioMAP Diversity Plus: CASM3C Assay for Low-density lipoprotein receptor (LDLR) Biomarker Activity (AID 2283045).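 Note: LDLR protein level on the cell surface quantified by ELISA.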 The following applies: primary human coronary artery smooth muscle cells; actives raise or lower the signal.

Read-out in experiment [6]: Monocyte Chemoattractant Protein-1 (MCP1), CCL2 (gene 6347)
The experiment in a line: BSK_CASM3C_MCP1: BioMAP Diversity Plus: CASM3C Assay for Monocyte Chemoattractant Protein-1 (MCP1) Biomarker Activity (AID 2283046).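 Note: MCP-1 level quantified by ELISA 24 h after dosing.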 The following applies: primary human coronary artery smooth muscle cells; actives raise or lower the signal.

A short description of experiment [7]: BSK_CASM3C_Proliferation: Cell Proliferation Assessment in the BioMAP Diversity Plus: CASM3C Assay (AID 2283047).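 Note: sulforhodamine B total protein stain as relative cell number at 560 nm; sub-confluent cells exposed 48 h before staining; fitted both ways against DMSO so gain or loss of cell number.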 The following applies: primary human coronary artery smooth muscle cells.
Read-out in experiment [8]: Monokine induced gamma interferon (MIG), CXCL9 (gene 4283)
The experiment in a line: BSK_CASM3C_MIG: BioMAP Diversity Plus: CASM3C Assay for Monokine induced gamma interferon (MIG) Biomarker Activity (AID 2283048).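 Note: MIG protein level measured by ELISA.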 The following applies: primary human coronary artery smooth muscle cells; actives raise or lower the signal.

Read-out in experiment [9]: serum amyloid A (SAA), SAA1 (gene 6288)
The experiment in a line: BSK_CASM3C_SAA: BioMAP Diversity Plus: CASM3C Assay for serum amyloid A (SAA) Biomarker Activity (AID 2283049).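 Note: SAA protein level quantified by ELISA.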 The following applies: primary human coronary artery smooth muscle cells; actives raise or lower the signal.

Experiment [10] is described as follows: BSK_CASM3C_SRB: Viability Assessment in the BioMAP Diversity Plus: CASM3C Assay (AID 2283050).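 Note: total protein by SRB staining as cytotoxicity measure in parallel cultures; cells exposed to compound for 24 h.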 As to conditions: primary human coronary artery smooth muscle cells.

Active and inactive are the calls of the source. Rule for the calls: active = hit-call score of the fitted dose curve at least 0.9, where 1 is the maximum; inactive = score below 0.9.

The term AC50 denotes the midpoint of the concentration-response curve, whichever way the signal moves.

`C=C(C)[C@H]1Cc2c(ccc3c2O[C@@H]2COc4cc(OC)c(OC)cc4[C@@H]2C3=O)O1`: the outcome in [1], in experiment [2], in experiment [3], in experiment [4], in experiment [5] and in experiment [6] was inactive. Further, the outcome in [8], in [9] and in [10] was inactive. Besides, in experiment [7], the AC50 is 3.97 µM (active).

With `CCc1cccc(CC)c1N(COC)C(=O)CCl`, the result in [1], in experiment [2], in [3], in experiment [4], in experiment [5] and in experiment [6] was inactive. Also, the outcome in experiment [7], in experiment [8], in experiment [9] and in [10] was inactive.

In the case of `Cc1cc(C2CC2)nc(Nc2ccccc2)n1`, the result in experiment [1], in [2], in [3], in experiment [4], in experiment [5] and in experiment [6] was inactive. For the same molecule, the outcome in [8], in [9] and in [10] was inactive. Further, the concentration at half-maximal activity (AC50) in experiment [7] is 14.4 µM (active).

In the case of `FC(F)C(F)(F)OCC(Cn1cncn1)c1ccc(Cl)cc1Cl` (stereo not given), the outcome in experiment [1], in experiment [2], in experiment [3], in experiment [4], in experiment [5] and in experiment [6] was inactive. Also, the result in experiment [7], in experiment [8], in experiment [9] and in experiment [10] was inactive.

For the molecule `COP(=O)(OC)OC(Br)C(Cl)(Cl)Br` (stereo not given), the outcome in experiment [1], in [3] and in experiment [5] was inactive. Besides, the AC50 in experiment [2] was 32.2 µM (active); in experiment [4], 27.7 µM (active); in [6], 28.6 µM (active); in [7] it was 11.2 µM (active); in experiment [8], 29.8 µM (active); in [9], 29.9 µM (active). The AC50 in experiment [10] was 28.8 µM (active).

As for `CCCOc1nn(C(=O)NS(=O)(=O)c2ccccc2C(=O)OC)c(=O)n1C`, the outcome in [1], in [2], in experiment [3], in experiment [4], in experiment [5] and in [6] was inactive. The result in experiment [7], in experiment [8], in experiment [9] and in experiment [10] was inactive.

`C#CC(C)(C)NC(=O)c1cc(Cl)cc(Cl)c1`: the outcome in experiment [1], in experiment [2], in experiment [3], in experiment [4], in experiment [5] and in [6] was inactive. Further, the result in [7], in [8], in experiment [9] and in [10] was inactive.

In the case of `CN1COCN(Cc2cnc(Cl)s2)C1=N[N+](=O)[O-]`, the result in experiment [1], in experiment [2], in [3], in [4], in experiment [5] and in [6] was inactive. In addition, the result in experiment [7], in [8], in experiment [9] and in experiment [10] was inactive.

Take `CC(=NC#N)N(C)Cc1ccc(Cl)nc1`: the result in experiment [1], in experiment [2], in experiment [3], in [4], in experiment [5] and in experiment [6] was inactive. Besides, the outcome in experiment [7], in [8], in experiment [9] and in experiment [10] was inactive.

Turning to `CC1(C(=O)Nc2ccc(O)c(Cl)c2Cl)CCCCC1`, the outcome in experiment [1], in experiment [2], in [3], in [4], in experiment [5] and in [6] was inactive. Also, the result in experiment [7], in [8], in [9] and in [10] was inactive.

Turning to `CC(C)N(C(=O)SCC(Cl)=C(Cl)Cl)C(C)C`, the result in experiment [1], in experiment [2], in [3], in experiment [5], in experiment [6] and in experiment [8] was inactive. Moreover, the result in experiment [9] was inactive. Besides, the concentration at half-maximal activity (AC50) in [4] was 34.4 µM (active); in experiment [7], 37.1 µM (active); in experiment [10] it was 32.4 µM (active).

For the molecule `CC(Oc1cccc(Cl)c1)C(=O)O` (stereo not given), the result in [1], in experiment [2], in experiment [3], in [4], in [5] and in experiment [6] was inactive. For the same molecule, the outcome in [7], in experiment [8], in [9] and in experiment [10] was inactive.

With `COc1cc(OC)nc(Sc2cccc(Cl)c2C(=O)O)n1`, the outcome in experiment [1], in experiment [2], in experiment [3], in experiment [4], in [5] and in [6] was inactive. Moreover, the outcome in experiment [7], in experiment [8], in experiment [9] and in [10] was inactive.

Consider `CNC(=O)Oc1cccc2c1OC(C)(C)O2`, for which the outcome in [1], in [2], in [3], in experiment [4], in experiment [5] and in [6] was inactive. Besides, the result in experiment [7], in [8], in [9] and in experiment [10] was inactive.

Regarding `CC1=NNC(=O)N(/N=C/c2cccnc2)C1`, the result in experiment [1], in experiment [2], in [3], in experiment [4], in [5] and in experiment [6] was inactive. The result in experiment [7], in experiment [8], in [9] and in experiment [10] was inactive.

Take `Cc1ccn2nc(S(=O)(=O)Nc3c(F)cccc3F)nc2n1`: the result in [1], in experiment [2], in [3], in [4], in [5] and in experiment [6] was inactive. For the same molecule, the result in experiment [7], in [8], in [9] and in [10] was inactive.

With `C#CCC1=C(C)C(OC(=O)C2C(C=C(C)C)C2(C)C)CC1=O` (stereo not given), the outcome in [1], in [2], in experiment [3], in experiment [4], in experiment [5] and in experiment [6] was inactive. Besides, the result in experiment [8], in experiment [9] and in experiment [10] was inactive. Also, the AC50 in experiment [7] is 26.8 µM (active).

Regarding `CCOP(=S)(OCC)OC(Cl)C(Cl)(Cl)Cl` (stereo not given), the outcome in [1], in experiment [2], in experiment [3], in experiment [4], in [5] and in experiment [6] was inactive. The result in [8], in experiment [9] and in [10] was inactive. For the same molecule, in experiment [7], the half-maximal activity concentration (AC50) was 37 µM (active).

These data come from PubChem BioAssay (EPA / NIEHS).
